Values without a mark were called inactive. Records with an inconclusive call do not appear. A call without a number means that no potency is given here. Activity calls are given as the source filed them. The call rests on the fitted dose curve; in most records, active means well fitted curve in the direction sought with a large enough effect; inconclusive means small, poorly fitted or top-dose-only effect, or another doubt; inactive means no such curve, though single readings can be large; an effect the other way counts as inactive or inconclusive. Where a SMILES comes first, the peptide text is derived from it. [ ]: non-standard residue; d: D form. dPhe(4-Cl) = N[C@H](Cc1ccc(Cl)cc1)C(=O)O; d2Nal = N[C@H](Cc1ccc2ccccc2c1)C(=O)O; dCit = NC(=O)NCCC[C@@H](N)C(=O)O; d3Pal = N[C@H](Cc1cccnc1)C(=O)O
Key:
[1] = biological target: Glutathione peroxidase 1 (Homo sapiens) (UniProt P07203); test: Primary qHTS Assay for Inhibitors of Recombinant Selenoprotein Glutathione Peroxidase 1 (GPX1) (AID 1845191); further: nearly all actives have a fitted effect of over 65% in size
How it was run: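 GR-coupled assay: compounds preincubated 30 min at room temperature with GPX1, then reaction started with CHP; final 10 nM GPX1, 1 mM GSH, 0.5 mM CHP, 0.5 mM NADPH, 100 nM GR, 0.01% BSA, pH 7.5 Tris buffer. NADPH fluorescence (340/450 nm) read at 0 and 15 min.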

[2] = biological target: Phospholipid hydroperoxide glutathione peroxidase GPX4 (Homo sapiens) (UniProt P36969); test: Primary qHTS Assay for Inhibitors of Recombinant Selenoprotein Glutathione Peroxidase 4 (GPX4) (AID 1845192); further: nearly all actives have a fitted effect of over 65% in size
How it was run: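 GR-coupled assay: recombinant GPX4 preincubated 30 min with compound at room temperature; final 200 nM GPX4, 1 mM GSH, 0.5 mM cumene hydroperoxide, 0.5 mM NADPH, 100 nM GR, 0.01% BSA, pH 7.5 Tris. NADPH fluorescence (340/450 nm) read at 0 and 15 min.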

[3] = biological target: Luciferin 4-monooxygenase (Photinus pyralis) (UniProt P08659); test: Primary firefly luciferase (FLuc) qHTS assay for identification of artifact compounds. (AID 1845220); further: nearly all actives have a fitted effect of over 60% in size
How it was run: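 Titrated compounds were incubated 15 min at RT, protected from light, with luciferin and ATP at 10 uM; reaction started with 10 nM FLuc, luminescence imaged at 5 min, and concentration-response fitted by Hill equation.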

[4] = Primary fluorescence-based thiol-reactive (MSTI) qHTS assay for identification of artifact compounds. (AID 1845221); further: nearly all actives have a fitted effect of over 65% in size; further: potency means the concentration at half of the fitted maximal effect
How it was run: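 MSTI probe at 4 uM final in 2% DMSO/PBS pH 7.4; compounds, 1 h at room temperature in dark. Fluorescence Ex/Em 525/598 nm, normalised to Acetyl-MSTI and MSTI, fitted to 4-parameter Hill.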

[5] = system: Nanoluciferase (engineered Oplophorus gracilirostris luciferase); test: Primary Nanoluciferase (NLuc) qHTS assay for identification of artifact compounds. (AID 1845222);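 further: NLuc secreted into diluted conditioned medium of S16 cells; series mostly up to about 54 µM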
How it was run: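 qHTS format, against NLuc in S16 cell-conditioned medium. Nano-Glo substrate 1:100 was added after 15 min at room temperature. Luminescence was taken after a further 5 min.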

[6] = Primary redox qHTS assay for identification of artifact compounds. (AID 1845223)
How it was run: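 Amplex Red (25 uM) and HRP (250 mU/mL) in HBSS, with compounds for 15 min, then 250 uM DTT for 30 min, room temperature, dark. Fluorescence 525/598 nm read; normalized to DMSO and 10 uM DA3003; Hill fit.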

Phospholipid hydroperoxide glutathione peroxidase GPX4 (Homo sapiens), sequence (P36969 whole entry, looked up): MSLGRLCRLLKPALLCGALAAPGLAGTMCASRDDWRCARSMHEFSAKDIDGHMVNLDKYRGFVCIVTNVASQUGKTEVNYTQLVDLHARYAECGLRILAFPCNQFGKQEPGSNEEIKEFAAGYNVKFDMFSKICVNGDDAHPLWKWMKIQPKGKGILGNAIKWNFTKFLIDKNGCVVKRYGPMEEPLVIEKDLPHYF
Glutathione peroxidase 1 (Homo sapiens), sequence (P07203 whole entry, looked up): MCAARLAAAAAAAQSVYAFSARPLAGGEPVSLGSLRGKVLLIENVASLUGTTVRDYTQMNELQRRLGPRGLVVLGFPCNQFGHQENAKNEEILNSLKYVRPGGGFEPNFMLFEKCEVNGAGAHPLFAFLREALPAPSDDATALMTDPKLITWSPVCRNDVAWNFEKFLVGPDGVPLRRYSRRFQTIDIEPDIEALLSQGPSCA

Compound	Potency [1]	Potency [2]	Potency [3]	Potency [4]	Potency [5]	Potency [6]
CC(=O)c1cc(C(=O)N[C@@H](C)Cn2ccc(-c3ccc(C#N)c(Cl)c3)n2)[nH]n1	inactive	inactive	inactive	inactive	inactive	inactive
C=C(C(=O)O)C1CC(O)C2(C)CCCC(=C)C2C1 (centres undefined)	inactive	inactive	inactive	inactive	inactive	inactive
CCn1cc(NC(=S)Nc2cc(Cl)ccc2OC)c(C(N)=O)n1	inactive	inactive	inactive	inactive	inactive	inactive
C/C=C(/COC(=O)/C(C)=C/C)C(=O)OC(CC)c1ccc(OC)c(OC)c1 (centres undefined)	inactive	inactive	inactive	inactive	inactive	inactive
COC(=O)C1=CO[C@@H](O[C@@H]2O[C@H](CO)[C@@H](O)[C@H](O)[C@H]2O)[C@@H]2C(COC(C)=O)=C[C@H](O)[C@H]12	inactive	inactive	inactive	inactive	inactive	inactive
COc1ncc2cc(C(=O)Nc3cc(C(=O)NCc4cccc(Cl)c4)ccc3Cl)c(=O)[nH]c2n1	inactive	inactive	inactive	inactive	inactive	inactive
NC(=O)c1csc(C2OC(CO)C(O)C2O)n1 (centres undefined)	inactive	inactive	inactive	inactive	inactive	inactive
CC1=CCC2C(C)(C)CCC[C@]2(C)[C@@]12CC[C@](C)(CC(=O)O)O2 (some centres undefined)	inactive	inactive	inactive	inactive	inactive	inactive
N#Cc1ccc2[nH]cc(CCCCN3CCN(c4ccc5oc(C(N)=O)cc5c4)CC3)c2c1	inactive	inactive	inactive	inactive	inactive	inactive
C=CC(C)(O)C(O)CC1C(C)(O)C(O)C(O)C2C(C)(C)CCCC21C (centres undefined)	inactive	inactive	inactive	inactive	inactive	inactive
CC(C)CCC(=O)CC1c2ccccc2C(=O)N1c1ccc2ccc(Cl)nc2n1 (centres undefined)	inactive	inactive	inactive	inactive	inactive	inactive
C=C1[C@H](OC(C)=O)[C@H]2[C@@H](OC(C)=O)[C@](C)(OC(C)=O)C[C@]2(OC(C)=O)C(=O)[C@H](C)/C=C/C(C)(C)C(=O)[C@H](OC(=O)C(C)CC)[C@H]1OC(C)=O (some centres undefined)	inactive	inactive	inactive	inactive	inactive	inactive
CC[C@H]1OC(=O)[C@](C)(F)C(=O)[C@H](C)[C@@H](O[C@@H]2O[C@H](C)C[C@H](N(C)C)[C@H]2O)[C@](C)(OC)C[C@@H](C)C(=O)[C@@H](C)[C@H]2N(CCCCn3cc(-c4cccc(N)c4)nn3)C(=O)O[C@]12C	inactive	inactive	inactive	inactive	inactive	inactive
COc1c(C)c(OCC(O)C(C)(C)O)cc2c1COC2=O (centres undefined)	inactive	inactive	inactive	inactive	inactive	inactive
CC1(C)CCC(C)(C)c2cc(C3(c4ccc(C(=O)O)cc4)OCCO3)ccc21	inactive	inactive	inactive	inactive	inactive	inactive
CC(=O)C12OC(C)(C)OC1CC1C3CCC4=CC(=O)C=CC4(C)C3(F)C(O)CC12C (centres undefined)	inactive	inactive	inactive	inactive	inactive	inactive
C[C@@H]1C[C@@H](O)[C@@]23CO[C@@H](O)[C@@H]2CCC[C@@H]3[C@@]12C[C@@H](c1ccoc1)OC2=O	inactive	inactive	inactive	inactive	inactive	inactive
O=C(O[C@H]1[C@@H]2C[C@@H]3OC[C@](O)([C@@H]1Cl)[C@H]2C(O[C@@H]1O[C@H](CO)[C@@H](O)[C@H](O)[C@H]1O)O3)c1ccc(O)c(O)c1 (some centres undefined)	inactive	inactive	inactive	1.46 µM (active)	inactive	inactive
C=CC1(C)C=C2CCC3C(C)(C)C(O[C@@H]4O[C@@H](CO)[C@H](O)[C@H]4O)CCC3(C)C2CC1O[C@@H]1O[C@H](C)[C@H](O)[C@H](O)[C@H]1O (some centres undefined)	inactive	inactive	inactive	inactive	inactive	inactive
C=C1C(=O)OC2CC(C)=C(C(C)CCCO)C(O)C12 (centres undefined)	inactive	inactive	inactive	5.97 µM (active)	inactive	inactive
COc1cccc(-c2cc(NCc3ccc4c(c3)OCO4)nc(N)n2)c1	inactive	inactive	inactive	inactive	inactive	inactive
CCCC1(c2ccccc2)NC(=O)N(CC(=O)N(C)Cc2c(F)cccc2Cl)C1=O (centres undefined)	inactive	inactive	inactive	inactive	inactive	inactive

Compound	Potency [1]	Potency [2]	Potency [3]	Potency [4]	Potency [5]	Potency [6]
Cc1cc(O)c(-c2ccc([C@@H](C)CN(C)C)cc2)c2c1[nH]c(=O)c1sccc12	inactive	inactive	inactive	inactive	inactive	inactive
Cc1noc(=O)c2ccc(NC(=O)C(O)(CC(C)(C)c3cccc4c3OCC4)C(F)(F)F)cc12 (centres undefined)	inactive	inactive	inactive	inactive	inactive	inactive
CC(C)C(C#N)O[C@@H]1O[C@H](CO[C@@H]2O[C@@H](C)[C@H](O)[C@@H](O)[C@H]2O)[C@@H](O)[C@H](O)[C@H]1O (some centres undefined)	inactive	inactive	inactive	inactive	inactive	inactive
COc1cc2ncnc(Nc3cccc(Cl)c3F)c2cc1OC(=O)N1CCN(C)C[C@H]1C	inactive	inactive	inactive	inactive	inactive	inactive
CC(C)(C#N)c1ccc(N2C(=O)OCc3cnc4ccc(-c5cnc6ccccc6c5)cc4c32)cc1	inactive	inactive	inactive	inactive	inactive	inactive
Cc1c[nH]c2nccc(Oc3c(F)cc(Nc4cc(Cl)nc(N)n4)cc3F)c12	inactive	inactive	inactive	inactive	inactive	inactive
C[C@@H]1CN(Cc2ccccc2)C[C@H]1c1nc2c(cnn2C2CCOCC2)c(=O)[nH]1	inactive	inactive	inactive	inactive	inactive	inactive
Cc1ccc(Cc2c(C)nc3nc(SCC(=O)NCCN4CCNCC4)nn3c2C)cc1	inactive	inactive	inactive	inactive	inactive	inactive
O=C(CO)[C@@H](O)[C@H](O[C@@H]1O[C@H](CO)[C@H](O)[C@H](O)[C@H]1O)[C@H](O)CO	inactive	inactive	inactive	inactive	inactive	inactive
CC(=O)N[C@H](Cc1ccc2ccccc2c1)C(=O)N[C@H](Cc1ccc(Cl)cc1)C(=O)N[C@H](Cc1cccnc1)C(=O)N[C@@H](CO)C(=O)N[C@@H](Cc1ccc(O)cc1)C(=O)N[C@H](CCCNC(N)=O)C(=O)N[C@@H](CC(C)C)C(=O)N[C@@H](CCCN=C(N)N)C(=O)N1CCC[C@H]1C(=O)N[C@H](C)C(N)=O (Ac-[d2Nal][dPhe(4-Cl)][d3Pal]SY[dCit]LRP[dA]-NH2)	inactive	inactive	inactive	inactive	inactive	inactive
CC1(C(=O)O)CCCC2(C)C3=CCC4CC3(CCC12)CC4CO (centres undefined)	inactive	inactive	inactive	inactive	inactive	inactive
CCN(Cc1cccnc1)C(=O)CN(c1ccc(OC)nc1)S(=O)(=O)c1ccccc1C	inactive	inactive	inactive	inactive	inactive	inactive
CCNCc1nc2c(N)nc3ccccc3c2n1CC(C)(C)O	inactive	inactive	inactive	inactive	inactive	inactive
CC1=CC(=O)CC(C)(C)C1/C=C/C(C)O[C@@H]1O[C@H](CO)[C@@H](O)[C@H](O)[C@H]1O[C@@H]1OC[C@](O)(CO)[C@H]1O (some centres undefined)	inactive	inactive	inactive	inactive	inactive	inactive
O=C(NOCC(O)CO)c1ccc(F)c(F)c1Nc1ccc(I)cc1F (centres undefined)	inactive	inactive	inactive	inactive	inactive	inactive
Nc1ncnc2c1nc(N)n2[C@@H]1O[C@H](CO)[C@@H](O)[C@H]1O	inactive	inactive	inactive	inactive	inactive	inactive
COC(=O)C[C@H]1C(C)(C)[C@H](OC(C)=O)C2CC3=C4CC(=O)O[C@@H](c5ccoc5)[C@]4(C)CCC3[C@@]1(C)C2=O (some centres undefined)	inactive	inactive	inactive	inactive	inactive	inactive
O=C(NCc1ccc(F)cc1)C(=O)c1c[nH]c2ccccc12	inactive	inactive	inactive	inactive	inactive	inactive
COc1cc(O)cc(C)c1C(=O)O[C@H]1[C@@H](OC(C)=O)[C@H](n2ccc(=O)[nH]c2=O)O[C@@H]1CO	inactive	inactive	inactive	inactive	inactive	inactive
COc1cc2c(cc1OC)CC(=O)N(CCCNC[C@H]1Cc3cc(OC)c(OC)cc31)CC2	inactive	inactive	inactive	inactive	inactive	inactive
O=C(O)Cc1cn(C2OCC(O)C(O)C2O[C@@H]2O[C@H](CO)[C@@H](O)[C@H](O)[C@H]2O)c2ccccc12 (some centres undefined)	inactive	inactive	inactive	inactive	inactive	inactive
CN(C)C/C=C/C(=O)Nc1cccc(C(=O)Nc2cccc(Nc3ncc(Cl)c(-c4c[nH]c5ccccc45)n3)c2)c1	inactive	inactive	inactive	inactive	inactive	inactive

— PubChem BioAssay (NCATS)
